# Screens from PubChem.
# ADAM17 inh – ADAM17 inhibition, QFRET primary screen | AID 720648 | P78536 | inhibition, % at 6.95 µM | recombinant ADAM17, EDANS/DABCYL FRET peptide cleavage | actives 0.83% (n = 370,000);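 active means inhibition above the mean of compounds lying between control limits plus 3 SD, set per campaign, cut at about 8.5% in these data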
# Target sequence (P78536 215-824 limits assumed): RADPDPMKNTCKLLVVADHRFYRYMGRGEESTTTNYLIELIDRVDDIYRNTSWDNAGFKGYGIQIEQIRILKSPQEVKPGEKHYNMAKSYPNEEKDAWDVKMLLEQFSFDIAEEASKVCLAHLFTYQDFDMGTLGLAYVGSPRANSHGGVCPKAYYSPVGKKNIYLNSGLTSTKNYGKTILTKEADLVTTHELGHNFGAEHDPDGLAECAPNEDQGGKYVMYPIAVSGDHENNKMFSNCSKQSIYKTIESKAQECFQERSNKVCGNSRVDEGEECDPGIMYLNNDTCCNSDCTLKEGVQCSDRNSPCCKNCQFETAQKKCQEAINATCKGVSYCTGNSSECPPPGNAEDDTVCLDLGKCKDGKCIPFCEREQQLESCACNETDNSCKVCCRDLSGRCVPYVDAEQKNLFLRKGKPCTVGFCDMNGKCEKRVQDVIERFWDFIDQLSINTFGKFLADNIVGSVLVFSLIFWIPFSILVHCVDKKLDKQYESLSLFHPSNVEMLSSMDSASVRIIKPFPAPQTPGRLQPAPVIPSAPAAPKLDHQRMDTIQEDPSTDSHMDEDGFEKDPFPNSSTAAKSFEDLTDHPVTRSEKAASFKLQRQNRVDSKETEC
# ADAM10 inh – ADAM10 inhibition, QFRET primary screen; inhibition, % at 7 µM; recombinant ADAM10, EDANS/DABCYL FRET peptide cleavage, 3 h; AID 720582; actives 0.62% (n = 370,000);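 active means inhibition above a per-campaign cutoff equal to the mean of compounds falling between control-based bounds plus 3 SD, cut at about 20% in these data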
# FAS-TE inh – FAS thioesterase (human) inhibition; P49327; recombinant FAS-TE, OMFH fluorogenic substrate, fluorescence endpoint; inhibition, % at 15 µM; actives 0.67% (n = 360,000);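 active means compounds whose normalised, plate-corrected inhibition of enzyme fluorescence in the single-dose primary screen is 50% or more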
# NR3A LBD binder – NR3A (human) ligand-binding domain modulation. actives 2.5% (n = 340,000). NR3A LBD differential scanning fluorimetry, Tm shift; 0% = protein alone, 100% = glycine-bound protein. Tm shift relative to glycine control, % at 25 µM. AID 1259313;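 active means melting temperature shift of at least 10% of the positive control shift, at one fixed dose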
# aDG glyco act – alpha-DG glycosylation activation; actives 0.22% (n = 360,000); Pro5-aDG cells, alpha-DG glycosylation AlphaScreen (IIH6); 0% Pro5, 100% B10-LARGE cell signal; AID 624168; activation, % at 10 µM;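 active means activation of at least 8% versus controls, or a plate z-score of at least 8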;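 further: Pro5 are CHO cells carrying HIG-tagged alpha-DG that lacks glycosylation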
# Hits are given with their value; i = inactive; nt = no result given. Rows were chosen to be rich in hits. Some 4% of all compounds tested hit in one or more screens of this group.
SMILES,ADAM17 inh,ADAM10 inh,FAS-TE inh,NR3A LBD binder,aDG glyco act
CC1CCCC(C)N1C(=O)CSc1nnc(NC(=O)c2cccs2)s1 (configuration not stated),i,i,i,i,i
Oc1ccc(-c2nc3c4c(ncn3n2)-c2ccccc2CC42CCCC2)cc1,i,i,i,61,i
COc1ccc(C(=O)Nc2c(Cl)cc(Cl)cc2C(=O)NCCN2CCOCC2)cc1,i,i,i,i,i
Clc1ccc(N/N=C/c2ccncc2)cc1Cl,i,i,i,12,i
O=C(COc1ccccc1[N+](=O)[O-])N/N=C/c1ccccn1,i,i,i,i,i
COc1ccc2c(Cl)c(C(=O)N/N=C/c3c(C)[nH]c4ccccc34)sc2c1,i,i,i,31.7,i
CCCN(CCC)S(=O)(=O)c1ccc(C(=O)Nc2nnc(-c3cccc(OC)c3)o2)cc1,i,i,i,i,i
COc1cccc(OCC(O)CN2CCN(C(c3ccccc3)c3ccccc3)CC2)c1 (configuration not stated),i,i,i,i,i
Cc1nn(C)c(C)c1C1C(C#N)=C(N)OC2=C1C(=O)CCC2 (configuration not stated),i,i,i,12,i
O=C(Nc1ccccc1F)c1ccc(OCc2ccccc2)cc1,i,i,i,17,i
COc1cc(NC(=O)COC(=O)[C@@H]2CCCN2S(=O)(=O)c2ccc(Cl)cc2)cc(OC)c1OC,i,i,i,10.8,i
C/C(=N\NS(=O)(=O)c1c(C)cc(C)cc1C)c1ccncc1,i,i,i,i,i
Oc1ccc(-c2csc(Nc3cccc4ccccc34)n2)cc1O,i,i,i,i,i
COc1ccc(CN2C(=O)[C@@H]3Cc4c([nH]c5ccccc45)C(C)(C)N3C2=O)cc1,i,i,i,11.8,i
Cc1ccnc(NC(=O)c2ccc([N+](=O)[O-])s2)c1,i,i,i,i,8.4
Cn1cccc1CC(=O)NNC(=S)NC(=O)c1ccccc1Br,i,i,i,i,i
NS(=O)(=O)c1ccc(NC(=S)NC(=O)/C=C/c2cccs2)cc1,i,i,i,i,i
c1ccc(-c2nnc(-c3ccccc3)c(-c3c[nH]c4ccccc34)n2)cc1,i,i,i,15,i
CCOC(=O)COc1coc(CN2CCN(c3ccc(F)cc3)CC2)cc1=O,i,i,i,i,i
COC(=O)c1nn(-c2ccccc2)c(Cl)c1/C=N/OCc1ccc(Cl)cc1Cl,i,i,i,12.4,i
CCc1nc(SCC(=O)Nc2nnc(CC)s2)c2c(C)c(C)sc2n1,i,i,i,i,i
O=C(CSc1nc2ccccc2n1S(=O)(=O)c1ccccc1)N1CCCCC1,i,i,i,14,i
Cc1ccc(NC(=S)N(Cc2cccc(Br)c2)CC2CCC(C(=O)O)CC2)cc1 (configuration not stated),i,i,i,13.4,i
CCOC(=O)c1c(-c2ccccc2)csc1NC(=O)/C(C#N)=C/c1ccc(O)c(OC)c1,i,i,i,26.5,i
COc1c(CC=C(C)C)cc(C2CC(=O)c3c(O)cc(O)cc3O2)c(CC=C(C)C)c1O (configuration not stated),nt,nt,nt,21.5,nt
SMILES,ADAM17 inh,ADAM10 inh,FAS-TE inh,NR3A LBD binder,aDG glyco act
CCOc1cc(C(=O)O)cc(Cl)c1OC,i,i,i,21,i
Cc1nnc(NC(=O)c2ccc(N3CCCC3=O)cc2)s1,i,i,i,i,i
O=C(NNc1c2ccccc2nc2ccccc12)c1ccccc1O,i,i,i,17.8,i
COCCOC(=O)C1=C(C)NC(C)=C(C(=O)OCCOC)C1/C=C/c1ccccc1OC,i,i,i,i,i
Cc1ccc(C)c(NC(=O)c2ccc3c(c2)N(Cc2ccc(F)cc2)C(=O)CS3=O)c1 (configuration not stated),i,i,i,i,i
Nc1cc(-c2ccc(Br)cc2)[nH]n1,i,i,i,12,i
COc1ccc([C@H]2CC(=O)C=C(c3ccccc3)C2)cc1,nt,nt,i,i,i
Oc1nc(Nc2ccc(Cl)cc2Cl)sc1/C=C1\C=Nc2ccccc21,i,i,i,23,i
CC(Sc1nnc(-c2ccccc2)c(-c2ccccc2)n1)C(=O)Nc1ncc(Cl)cc1Cl (configuration not stated),i,i,i,i,i
COCCN(Cc1nc2ccccc2c(=O)[nH]1)C(=O)COc1ccccc1-c1ccccc1,i,i,i,12.8,i
CCCCN(C)CCNC(=O)c1cc2cc3ccc(OC)cc3nc2o1,i,i,i,i,i
COc1ccc(CN(Cc2ccccn2)C(=O)CN2C(=O)C(C)Oc3ccccc32)cc1 (configuration not stated),i,i,i,i,i
COc1ccccc1CNc1ncnc2sccc12,i,i,i,i,i
O=C(N/N=C/c1ccc(-c2cccc([N+](=O)[O-])c2)o1)c1cccs1,i,i,i,14,i
Cc1nc(NC(=O)c2ccco2)sc1C(=O)Nc1ccc(Br)cc1,nt,nt,i,15.3,i
